From the supplement of paper PMC11732987, “Enantioselective OTUD7B fragment discovery through chemoproteomics screening and high-throughput optimisation” (Communications Chemistry, 2025)

Assays:
Experiment in all cases: log2 ratio of Biotin-Ahx-Ub-VS probe labelling (fragment/DMSO); higher = less target engagement (more negative = stronger competition), active = hit call of the paper (q ≤ 0.05, log2 ratio ≤ -1)
Conditions in all cases: compound concentration: 200 uM; treatment time: 3 h
USP34 = USP34 (UniProt Q70CQ2)
USP34, sequence (Q70CQ2 whole entry, the tested form may be a part): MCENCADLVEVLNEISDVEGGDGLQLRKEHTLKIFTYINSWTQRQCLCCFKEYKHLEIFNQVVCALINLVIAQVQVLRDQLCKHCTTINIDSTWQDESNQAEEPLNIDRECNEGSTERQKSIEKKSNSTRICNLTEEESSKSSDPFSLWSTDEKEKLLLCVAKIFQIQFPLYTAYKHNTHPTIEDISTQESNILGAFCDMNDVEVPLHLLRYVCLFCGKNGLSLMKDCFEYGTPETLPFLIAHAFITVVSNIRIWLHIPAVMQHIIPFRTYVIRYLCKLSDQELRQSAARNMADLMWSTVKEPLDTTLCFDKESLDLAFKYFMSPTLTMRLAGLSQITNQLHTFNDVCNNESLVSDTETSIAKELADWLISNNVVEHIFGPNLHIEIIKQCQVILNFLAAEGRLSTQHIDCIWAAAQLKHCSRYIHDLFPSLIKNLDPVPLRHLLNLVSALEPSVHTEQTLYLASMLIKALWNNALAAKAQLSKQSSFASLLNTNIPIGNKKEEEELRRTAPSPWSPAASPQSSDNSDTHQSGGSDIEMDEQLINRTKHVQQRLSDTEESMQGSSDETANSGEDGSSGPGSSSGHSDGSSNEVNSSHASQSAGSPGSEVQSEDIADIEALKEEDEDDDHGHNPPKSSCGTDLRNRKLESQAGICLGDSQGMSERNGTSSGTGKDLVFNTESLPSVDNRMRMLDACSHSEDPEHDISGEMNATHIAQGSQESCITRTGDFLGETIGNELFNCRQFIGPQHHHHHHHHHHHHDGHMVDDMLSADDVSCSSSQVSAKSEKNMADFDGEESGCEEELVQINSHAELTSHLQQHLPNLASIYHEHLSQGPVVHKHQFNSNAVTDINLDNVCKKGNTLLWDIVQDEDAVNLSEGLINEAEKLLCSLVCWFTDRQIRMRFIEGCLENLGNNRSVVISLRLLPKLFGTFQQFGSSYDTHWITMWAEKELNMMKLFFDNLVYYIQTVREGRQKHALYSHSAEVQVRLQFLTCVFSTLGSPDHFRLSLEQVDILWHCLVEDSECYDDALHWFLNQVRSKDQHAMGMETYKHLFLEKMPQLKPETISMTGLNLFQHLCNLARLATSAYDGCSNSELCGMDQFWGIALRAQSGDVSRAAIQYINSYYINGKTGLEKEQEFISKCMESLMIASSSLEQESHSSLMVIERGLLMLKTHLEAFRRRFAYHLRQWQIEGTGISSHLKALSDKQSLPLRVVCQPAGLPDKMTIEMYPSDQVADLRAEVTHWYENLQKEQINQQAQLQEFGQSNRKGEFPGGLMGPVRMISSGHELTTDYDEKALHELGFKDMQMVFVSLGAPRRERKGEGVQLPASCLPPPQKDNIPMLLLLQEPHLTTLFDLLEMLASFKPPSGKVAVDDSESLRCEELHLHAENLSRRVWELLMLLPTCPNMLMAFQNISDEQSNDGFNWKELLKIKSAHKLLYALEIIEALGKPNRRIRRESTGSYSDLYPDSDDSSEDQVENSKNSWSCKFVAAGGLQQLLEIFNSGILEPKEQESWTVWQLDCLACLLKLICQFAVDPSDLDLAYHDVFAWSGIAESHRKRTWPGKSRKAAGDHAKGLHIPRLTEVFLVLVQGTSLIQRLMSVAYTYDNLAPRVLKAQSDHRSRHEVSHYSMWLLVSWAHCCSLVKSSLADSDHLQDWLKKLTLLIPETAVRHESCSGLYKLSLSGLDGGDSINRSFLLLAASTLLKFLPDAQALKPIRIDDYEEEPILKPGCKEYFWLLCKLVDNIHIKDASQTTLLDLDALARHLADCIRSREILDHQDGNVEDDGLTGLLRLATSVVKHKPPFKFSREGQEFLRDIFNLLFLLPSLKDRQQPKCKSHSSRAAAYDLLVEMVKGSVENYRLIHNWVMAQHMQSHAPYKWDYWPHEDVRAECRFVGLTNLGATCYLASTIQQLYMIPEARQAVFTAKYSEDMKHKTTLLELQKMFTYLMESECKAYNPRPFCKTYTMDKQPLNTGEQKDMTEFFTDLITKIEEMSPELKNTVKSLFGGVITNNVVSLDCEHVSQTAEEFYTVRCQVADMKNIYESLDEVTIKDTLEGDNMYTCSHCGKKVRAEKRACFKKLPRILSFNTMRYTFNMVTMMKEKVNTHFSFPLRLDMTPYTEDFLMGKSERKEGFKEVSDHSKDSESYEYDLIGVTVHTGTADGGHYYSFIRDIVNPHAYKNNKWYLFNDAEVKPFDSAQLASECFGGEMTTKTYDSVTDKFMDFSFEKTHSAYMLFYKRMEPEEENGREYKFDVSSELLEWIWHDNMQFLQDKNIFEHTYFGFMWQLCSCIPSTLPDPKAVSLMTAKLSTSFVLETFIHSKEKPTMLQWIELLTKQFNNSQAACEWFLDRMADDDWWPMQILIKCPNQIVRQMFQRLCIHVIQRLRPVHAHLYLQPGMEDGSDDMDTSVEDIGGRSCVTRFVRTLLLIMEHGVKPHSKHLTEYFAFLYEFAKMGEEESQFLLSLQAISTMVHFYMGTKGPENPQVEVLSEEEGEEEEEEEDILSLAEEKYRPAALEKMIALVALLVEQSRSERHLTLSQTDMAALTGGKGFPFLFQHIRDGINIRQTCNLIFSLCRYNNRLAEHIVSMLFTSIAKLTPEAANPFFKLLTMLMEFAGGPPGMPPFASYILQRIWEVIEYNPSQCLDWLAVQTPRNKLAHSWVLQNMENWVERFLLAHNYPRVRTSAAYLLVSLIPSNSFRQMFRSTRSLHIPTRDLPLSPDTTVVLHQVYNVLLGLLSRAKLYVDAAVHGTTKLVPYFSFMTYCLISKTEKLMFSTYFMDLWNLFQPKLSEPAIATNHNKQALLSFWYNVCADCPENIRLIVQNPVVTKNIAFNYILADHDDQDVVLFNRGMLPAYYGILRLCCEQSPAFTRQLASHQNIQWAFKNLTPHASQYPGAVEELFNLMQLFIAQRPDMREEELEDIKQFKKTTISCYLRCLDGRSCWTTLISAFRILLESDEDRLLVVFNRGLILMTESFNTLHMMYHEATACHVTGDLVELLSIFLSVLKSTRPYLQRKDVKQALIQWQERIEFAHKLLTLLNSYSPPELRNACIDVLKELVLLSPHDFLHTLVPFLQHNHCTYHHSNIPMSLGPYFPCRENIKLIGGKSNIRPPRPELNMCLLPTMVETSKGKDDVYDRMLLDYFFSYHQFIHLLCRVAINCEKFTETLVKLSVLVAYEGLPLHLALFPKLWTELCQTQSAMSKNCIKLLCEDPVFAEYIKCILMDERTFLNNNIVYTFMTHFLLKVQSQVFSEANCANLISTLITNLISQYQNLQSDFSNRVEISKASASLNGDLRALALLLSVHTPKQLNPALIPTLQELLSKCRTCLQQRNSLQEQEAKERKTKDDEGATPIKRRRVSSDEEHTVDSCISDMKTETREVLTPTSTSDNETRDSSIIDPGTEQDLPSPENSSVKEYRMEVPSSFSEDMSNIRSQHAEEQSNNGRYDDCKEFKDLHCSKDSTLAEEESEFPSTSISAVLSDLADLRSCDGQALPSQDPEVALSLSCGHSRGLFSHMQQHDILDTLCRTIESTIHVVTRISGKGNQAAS
Summary of the method: (§1)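 Labelled DUBs from HEK293T lysate were NeutrAvidin-enriched, digested with LysC and trypsin, and run by diaPASEF LC-MS/MS. Before that, each 495 µg sample in Tris/CHAPS/IGEPAL buffer with protease inhibitors was treated in triplicate with fragment at 200 µM or vehicle for 3 h, then with Biotin-Ahx-Ub-VS at 0.5 µM final for 1 h. Values are average log2 ratios of fragment over vehicle by unpaired t-test, based on global-median-normalised Spectronaut label-free quantities from proteins with ≥2 unique peptides.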

USP36 = molecular target: T1, USP36 (UniProt Q9P275)
T1 sequence (whole entry): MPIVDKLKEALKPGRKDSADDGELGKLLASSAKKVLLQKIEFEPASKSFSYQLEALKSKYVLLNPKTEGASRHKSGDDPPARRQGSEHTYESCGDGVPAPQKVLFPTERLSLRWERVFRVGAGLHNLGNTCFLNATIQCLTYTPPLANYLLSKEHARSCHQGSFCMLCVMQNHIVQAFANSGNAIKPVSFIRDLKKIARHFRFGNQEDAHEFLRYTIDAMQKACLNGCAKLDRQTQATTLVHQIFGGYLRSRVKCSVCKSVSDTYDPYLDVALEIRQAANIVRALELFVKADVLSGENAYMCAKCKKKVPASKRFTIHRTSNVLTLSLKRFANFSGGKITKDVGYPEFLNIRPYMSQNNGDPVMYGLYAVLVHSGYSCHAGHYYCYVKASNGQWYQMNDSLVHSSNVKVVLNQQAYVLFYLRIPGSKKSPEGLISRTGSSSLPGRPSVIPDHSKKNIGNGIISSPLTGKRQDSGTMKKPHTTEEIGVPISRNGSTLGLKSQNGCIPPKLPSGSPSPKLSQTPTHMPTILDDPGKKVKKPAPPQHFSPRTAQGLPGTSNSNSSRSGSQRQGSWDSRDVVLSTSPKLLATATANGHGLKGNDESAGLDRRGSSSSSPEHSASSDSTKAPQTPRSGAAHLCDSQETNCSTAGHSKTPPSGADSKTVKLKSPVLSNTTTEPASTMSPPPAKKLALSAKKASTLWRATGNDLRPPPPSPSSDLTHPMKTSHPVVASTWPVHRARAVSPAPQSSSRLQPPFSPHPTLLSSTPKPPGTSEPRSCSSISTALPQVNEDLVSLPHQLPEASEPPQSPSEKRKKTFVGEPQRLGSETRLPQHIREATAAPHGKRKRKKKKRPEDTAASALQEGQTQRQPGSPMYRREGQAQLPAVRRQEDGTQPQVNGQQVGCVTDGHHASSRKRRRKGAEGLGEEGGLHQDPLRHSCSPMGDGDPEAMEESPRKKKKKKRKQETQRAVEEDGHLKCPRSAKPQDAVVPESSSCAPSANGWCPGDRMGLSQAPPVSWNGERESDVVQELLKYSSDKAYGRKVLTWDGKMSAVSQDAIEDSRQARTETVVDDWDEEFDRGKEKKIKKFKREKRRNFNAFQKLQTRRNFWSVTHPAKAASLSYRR
Summary of the method: as §1

USP38 = molecular target: T2, USP38 (UniProt Q8NB14)
T2 sequence (whole entry): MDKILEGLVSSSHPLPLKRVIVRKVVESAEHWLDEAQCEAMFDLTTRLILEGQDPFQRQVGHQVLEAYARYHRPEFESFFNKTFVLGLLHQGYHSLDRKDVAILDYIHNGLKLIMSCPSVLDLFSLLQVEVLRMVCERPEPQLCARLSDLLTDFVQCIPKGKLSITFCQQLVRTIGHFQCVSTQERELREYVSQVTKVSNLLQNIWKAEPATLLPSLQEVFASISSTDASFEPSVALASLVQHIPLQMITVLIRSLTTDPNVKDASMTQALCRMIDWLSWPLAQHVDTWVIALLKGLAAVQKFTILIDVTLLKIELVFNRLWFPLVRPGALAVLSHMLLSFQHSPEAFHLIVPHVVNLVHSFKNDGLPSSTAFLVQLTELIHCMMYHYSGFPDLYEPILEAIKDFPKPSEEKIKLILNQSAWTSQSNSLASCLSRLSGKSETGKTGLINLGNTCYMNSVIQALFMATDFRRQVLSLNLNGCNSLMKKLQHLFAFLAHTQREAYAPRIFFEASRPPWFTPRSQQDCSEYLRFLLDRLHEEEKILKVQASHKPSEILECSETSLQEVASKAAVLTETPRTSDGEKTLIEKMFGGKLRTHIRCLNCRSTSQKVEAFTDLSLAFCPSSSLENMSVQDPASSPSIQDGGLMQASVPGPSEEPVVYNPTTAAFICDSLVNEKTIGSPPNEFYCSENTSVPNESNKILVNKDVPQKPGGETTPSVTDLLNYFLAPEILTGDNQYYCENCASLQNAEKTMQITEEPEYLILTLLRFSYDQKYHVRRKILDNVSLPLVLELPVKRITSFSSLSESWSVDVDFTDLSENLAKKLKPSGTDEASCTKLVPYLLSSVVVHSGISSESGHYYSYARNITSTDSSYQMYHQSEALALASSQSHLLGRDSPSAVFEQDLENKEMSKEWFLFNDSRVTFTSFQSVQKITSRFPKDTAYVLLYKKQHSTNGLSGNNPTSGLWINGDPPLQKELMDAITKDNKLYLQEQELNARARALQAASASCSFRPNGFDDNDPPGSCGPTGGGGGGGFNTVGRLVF
Summary of the method: as §1

USP39 = molecular target: T3, USP39 (UniProt Q53GS9)
T3 sequence (whole entry): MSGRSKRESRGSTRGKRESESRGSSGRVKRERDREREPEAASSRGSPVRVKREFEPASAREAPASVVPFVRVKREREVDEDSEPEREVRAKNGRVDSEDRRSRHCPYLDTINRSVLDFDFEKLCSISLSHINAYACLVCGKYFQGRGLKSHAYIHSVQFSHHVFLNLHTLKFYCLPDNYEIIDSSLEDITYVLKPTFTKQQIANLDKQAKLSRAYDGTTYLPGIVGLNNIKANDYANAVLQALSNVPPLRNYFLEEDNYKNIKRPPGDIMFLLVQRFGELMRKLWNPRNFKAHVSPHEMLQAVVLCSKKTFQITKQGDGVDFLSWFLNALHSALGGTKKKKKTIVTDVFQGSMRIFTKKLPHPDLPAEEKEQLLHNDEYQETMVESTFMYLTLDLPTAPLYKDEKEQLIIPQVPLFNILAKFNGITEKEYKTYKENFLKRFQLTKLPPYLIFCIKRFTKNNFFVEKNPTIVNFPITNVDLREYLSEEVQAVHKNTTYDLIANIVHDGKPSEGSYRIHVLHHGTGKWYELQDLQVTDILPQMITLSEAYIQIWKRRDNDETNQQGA
Summary of the method: as §1

USP4 = molecular target: T4, USP4 (UniProt Q13107)
T4 sequence (whole entry): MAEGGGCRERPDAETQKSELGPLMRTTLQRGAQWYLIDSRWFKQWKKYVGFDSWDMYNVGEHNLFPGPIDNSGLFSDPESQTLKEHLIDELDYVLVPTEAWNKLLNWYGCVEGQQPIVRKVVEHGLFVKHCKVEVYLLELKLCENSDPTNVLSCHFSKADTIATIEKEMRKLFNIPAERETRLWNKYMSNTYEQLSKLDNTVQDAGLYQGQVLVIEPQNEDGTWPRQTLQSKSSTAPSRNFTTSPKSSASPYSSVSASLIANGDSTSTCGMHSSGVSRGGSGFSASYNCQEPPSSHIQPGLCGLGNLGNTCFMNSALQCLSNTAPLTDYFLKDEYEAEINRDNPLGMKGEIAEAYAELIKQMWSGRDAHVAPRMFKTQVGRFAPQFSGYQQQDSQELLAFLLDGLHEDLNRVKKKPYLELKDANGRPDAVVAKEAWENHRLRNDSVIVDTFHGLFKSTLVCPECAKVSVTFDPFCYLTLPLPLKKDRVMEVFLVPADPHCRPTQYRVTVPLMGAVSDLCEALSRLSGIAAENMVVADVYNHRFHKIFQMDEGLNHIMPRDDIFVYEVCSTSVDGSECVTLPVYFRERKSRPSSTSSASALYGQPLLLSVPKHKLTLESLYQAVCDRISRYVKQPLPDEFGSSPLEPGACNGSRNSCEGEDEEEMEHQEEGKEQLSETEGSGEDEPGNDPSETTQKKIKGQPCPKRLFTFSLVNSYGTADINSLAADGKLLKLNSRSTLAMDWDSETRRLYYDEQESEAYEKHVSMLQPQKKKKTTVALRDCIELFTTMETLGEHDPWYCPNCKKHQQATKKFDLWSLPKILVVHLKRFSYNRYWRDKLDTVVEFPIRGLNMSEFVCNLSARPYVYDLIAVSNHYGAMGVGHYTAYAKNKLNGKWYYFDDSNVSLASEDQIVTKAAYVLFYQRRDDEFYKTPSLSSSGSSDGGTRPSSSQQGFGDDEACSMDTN
Summary of the method: as §1

Measured: log2 ratio of Biotin-Ahx-Ub-VS probe labelling

CN(C)C(=O)c1ccc(CNC(=O)CCl)cc1
inactive: USP34 0.0263 | USP36 0.0235 | USP38 0.231 | USP39 0.0923 | USP4 0.059
